In all, about 300,000 compounds went through this assay and about 3,700 (1.2%) were called active. About 20% were inconclusive and are not listed. Shown is part of a subset that was picked to be rich in actives. Unmarked numbers belong to inactive results. Calls follow the shape of the full dose curve; tested in HEK293 cells.
% is scaled to controls: 0 for no effect and ±100 for the full control effect; potency is read from the fitted curve at half-maximal effect.

The assay can be described thus: qHTS for Inhibitors of binding or entry into cells for Lassa Virus. Also: nearly all actives have a fitted effect of over 50% in size. Particulars: Lassa virus pseudotype entry inhibition, cell reporter; series mostly up to 37.9 µM; activity change, negative = inhibition: at the top concentration. A general note: qHTS replaces the single test concentration by a dilution series.
As for `O=C(c1cccs1)n1nc(NCc2ccccc2)nc1NCc1ccccc1`, the Potency is 10 µM (active).

As to `O=C(c1ccc(Cl)c(S(=O)(=O)N2CCCCC2)c1)N1CCCCCC1`, the “activity change, negative = inhibition” value was 2.43%.

Turning to `COC(=O)c1ccccc1NC(=O)c1ccc(COc2ccccc2Cl)o1`, the “activity change, negative = inhibition” value is -10.5% [at 46.1 µM].

For the compound `CCOC(=O)N1CCN(C(=O)C(=O)Nc2sc3c(c2C#N)CC(C)(C)OC3)CC1`, the “activity change, negative = inhibition” value was 28.3% [at 46.1 µM].

Consider `CSCCC1NC(=O)N(CC(=O)Nc2cccc(S(=O)(=O)N3CCCCCC3)c2)C1=O` (stereo unspecified), for which the “activity change, negative = inhibition” value was -11.3% [at 46.1 µM].

For the compound `O=C(CSC(=S)N1CCOCC1)c1cc(Br)cc(Br)c1O`, the “activity change, negative = inhibition” value is 4.47%.

`CCN(CC)S(=O)(=O)c1ccc2[nH]cc(C(=O)NCCc3ccccc3)c(=O)c2c1`: the Potency was 0.224 µM (active).

For the compound `CCOC(=O)c1c(S(=O)(=O)Nc2cccc(Cl)c2)c(C)n(C)c1C`, the “activity change, negative = inhibition” value is -22% [at 46.1 µM].

Consider `CCC1([N+](=O)[O-])COC(c2ccc(C(C)C)cc2)OC1` (stereo unspecified), for which the “activity change, negative = inhibition” value was 0.913% [at 46.1 µM].

On to `O=C1c2ccccc2C(=O)C1C(=O)C1CC1`, for which the “activity change, negative = inhibition” value was 12.7% [at 46.1 µM].

Consider `CNC(=O)COC(=O)c1cc(-c2ccc(OC)cc2)nc2ccccc12`, for which the “activity change, negative = inhibition” value was -36.8% [at 46.1 µM].

As to `Cc1ccc(-n2ncc3c2CC(C)(C)CC3NC(=O)Cc2c(C)noc2C)cc1` (stereo unspecified), the “activity change, negative = inhibition” value is -1.13%.

Take `CCCCN1C(=O)c2[nH]nc(-c3ccccc3O)c2C1c1cccc(OCc2ccccc2)c1` (stereo unspecified): the Potency is 1.58 µM (active).

As to `C=CCn1c(C)cc(C2=NNC(=NCC)SC2)c1C`, the Potency was 1.64 µM (active).

`CN(C)CCCn1c(N)c(C#N)c2nc(C#N)c(C#N)nc21`: the Potency is 15.8 µM (active).

In the case of `CCOC(=O)N1CCN(C(=O)COc2ccc(Br)cc2)CC1`, the “activity change, negative = inhibition” value is -5.12%.

In the case of `CC(=O)c1ccc(S(=O)(=O)NC2CC(=O)N(c3ccc4c(c3)OCCO4)C2)cc1` (stereo unspecified), the “activity change, negative = inhibition” value was -2.24%.

Turning to `O=C(COc1ccccc1[N+](=O)[O-])N/N=C/c1ccc[nH]1`, the “activity change, negative = inhibition” value was 10.1%.

Take `Cc1ccc(S(=O)(=O)Nc2ccc(F)c(S(=O)(=O)N3CCOCC3)c2)cc1`: the “activity change, negative = inhibition” value was 6.43%.

As to `COC(=O)c1cc2nc(-c3ccccc3)cc(C(F)(F)F)n2n1`, the “activity change, negative = inhibition” value was -5.23%.

As for `O=C(Nc1ccc2nc(SCCOc3ccccc3)sc2c1)c1ccco1`, the “activity change, negative = inhibition” value was 6.39% [at 46.1 µM].

For the compound `Cc1ccc(SCCC(=O)OCC(=O)Nc2ncc(Cl)cc2Cl)cc1`, the “activity change, negative = inhibition” value is -0.403%.

Take `Cc1cccc(N(C(=O)Cc2cccs2)C(C(=O)NCc2ccco2)c2ccncc2)c1` (stereo unspecified): the “activity change, negative = inhibition” value was -4.42%.

Consider `Cc1ccsc1C(=O)OCC(=O)c1cc(C)n(CC2CCCO2)c1C` (stereo unspecified), for which the Potency is 2.59 µM (active).

For the compound `COC(=O)CN(C(=S)Nc1ccc(Cl)cc1)C1CC(=O)N(c2ccc(OC)cc2)C1=O` (stereo unspecified), the “activity change, negative = inhibition” value was -18%.

Take `CCC(=O)c1cn(CCOc2ccccc2OC)c2ccccc12`: the “activity change, negative = inhibition” value is -26.8%.

In the case of `Cc1cccc(C=CC(=O)c2ccc(Cl)cc2)c1`, the “activity change, negative = inhibition” value is -0.612%.

In the case of `COc1ccc(-c2cn3nc(N4CCC(C(=O)Nc5cccc(C)c5C)CC4)sc3n2)cc1`, the “activity change, negative = inhibition” value is 18.7% [at 46.1 µM].

Turning to `CC(Nc1ccc([N+](=O)[O-])cc1[N+](=O)[O-])c1ccccc1` (stereo unspecified), the “activity change, negative = inhibition” value was 0.308%.

For `CCCCOc1ccc(C(=O)NN2CCN(C)CC2)cc1`, the “activity change, negative = inhibition” value is -1.96%.

On to `CN(C)S(=O)(=O)c1cccc(NC(=O)COC(=O)C2(c3ccccc3F)CCCC2)c1`, for which the Potency was 4.11 µM (active).

Turning to `Cc1cc(C(=O)COc2ccccc2[N+](=O)[O-])c(C)n1-c1cccc(S(=O)(=O)N2CCOCC2)c1`, the Potency was 6.31 µM (active).

On to `Cc1nc2cc3c(cc2s1)OCO3`, for which the “activity change, negative = inhibition” value was 3.6%.

As for `CCOc1ccc(NC(=O)c2ncoc2-c2ccco2)cc1`, the “activity change, negative = inhibition” value was 20.4% [at 46.1 µM].

Consider `CC(=O)c1ccc(NC(=O)COc2ccccc2-c2nc(-c3ccccc3)no2)cc1`, for which the “activity change, negative = inhibition” value was 3.33% [at 46.1 µM].

On to `Cc1ccc(C(CC(=O)O)NC(=O)c2ccc(S(=O)(=O)N3CCCC3)cc2)cc1` (stereo unspecified), for which the “activity change, negative = inhibition” value is 10.2%.

In the case of `O=C(CSc1nc2[nH]c(=O)[nH]c(=O)c2s1)Nc1cccc(F)c1`, the “activity change, negative = inhibition” value was 9.68%.

Turning to `COc1ccc(OC)c(Cc2cnc3nc(N)nc(N)c3c2C)c1`, the Potency is 0.251 µM (active).

In the case of `Cc1csc(=O)n1CC(=O)Nc1ccc(S(C)(=O)=O)cc1`, the “activity change, negative = inhibition” value was -0.731% [at 46.1 µM].

Take `O=C(O)c1ccc(N/N=C/c2cn(-c3ccccc3)nc2-c2cccs2)cc1`: the Potency is 5.01 µM (active).

`O=C(Nc1ccc(N2CCOCC2)cc1)c1ccc2c(c1)OCO2`: the “activity change, negative = inhibition” value is -22.7%.

For the compound `Cc1ccc(S(=O)(=O)N2CCCCC2)cc1C(=O)N(C)CC(=O)Nc1cccc(F)c1`, the “activity change, negative = inhibition” value is -0.12%.

Consider `CCOC(=O)CN1C(C(=O)c2ccccc2)=C(OC(=O)C(C)(C)C)c2ccccc2S1(=O)=O`, for which the “activity change, negative = inhibition” value is 10.1% [at 46.1 µM].

With `CCOc1cc2ccccc2cc1C(=O)Nc1ccccn1`, the “activity change, negative = inhibition” value is 12% [at 46.1 µM].

Consider `Cc1ccc(SCC(=O)N2CCN(c3ccc(F)cc3)CC2)cc1`, for which the “activity change, negative = inhibition” value is -2.07% [at 46.1 µM].

For `COc1ccc(N=C2C=CC(=O)O2)cc1`, the “activity change, negative = inhibition” value was 9.08% [at 46.1 µM].

`CC(=O)c1ccc(OCCCC(=O)Nc2ccc(C)c(S(=O)(=O)N3CCOCC3)c2)cc1`: the “activity change, negative = inhibition” value was -15.1%.

With `COc1ccc(CCNCc2c(-c3ccccc3)n(C)c3ccccc23)cc1`, the Potency is 8.91 µM (active).

Consider `CCOc1ccccc1-c1nc(CN2CCC(C(=O)N3CCOCC3)CC2)c(C)o1`, for which the “activity change, negative = inhibition” value is 1.92%.

As to `Cc1ccc(S(=O)(=O)N2CCC(=O)N([C@H](COCc3ccccc3)C(C)C)CC2)cc1`, the “activity change, negative = inhibition” value is -26.5% [at 46.1 µM].

As for `COc1ccc(C(C(=O)NC2CCCCC2)N(C(=O)CCl)c2ccccc2Cl)cc1` (stereo unspecified), the “activity change, negative = inhibition” value was -0.988%.

For `O=C(NCc1ccc(F)cc1)c1ccc2nc(N3CCCCC3)sc2c1`, the “activity change, negative = inhibition” value was 12% [at 46.1 µM].

In the case of `Cc1cccc(N2CCN(c3ccc(C(=O)O)cc3NC(=O)c3ccccc3F)CC2C)c1` (stereo unspecified), the “activity change, negative = inhibition” value is 13.8% [at 46.1 µM].

Regarding `NC(=O)Cc1nc2scc(-c3ccc(Cl)cc3)c2c(=O)[nH]1`, the “activity change, negative = inhibition” value was -28.5% [at 46.1 µM].

Consider `CC1=CC(C)(C)Nc2ccc(OC(=O)C(Cc3ccccc3)N3C(=O)C4CCCCC4C3=O)cc21` (stereo unspecified), for which the Potency is 1.12 µM (active).

Consider `NC(=O)C1(Nc2ccccc2Cl)CCCC1`, for which the “activity change, negative = inhibition” value was -22.7%.

`CCOc1ccc(NC(=O)c2cn(C3CCCCC3)c(=O)c3c2c2ccccc2n3C)cc1`: the “activity change, negative = inhibition” value is 7.33% [at 46.1 µM].

As to `Cc1nc(N2CCOCC2)c2c(C)c(C(=O)Nc3ccc(C(F)(F)F)cc3)sc2n1`, the Potency is 2.24 µM (active).

Consider `O=C(CCNC(=O)c1ccccc1Cl)NN=Cc1ccco1`, for which the “activity change, negative = inhibition” value is 8.83%.

Consider `O=S(=O)(c1ccc(Br)cc1)c1nc(-c2ccccc2)oc1NCc1cccnc1`, for which the “activity change, negative = inhibition” value is -22.6%.

For `CC1CCN(C(=O)CCc2nnc3ccc(NCc4ccco4)nn23)CC1`, the “activity change, negative = inhibition” value is 10.6% [at 46.1 µM].
